Results on eight molecules are retold here after PubChem BioAssay (Tox21).

A short description of assay [1]: Nuclear factor erythroid 2-related factor 2/antioxidant responsive element (Nrf2/ARE) small molecule agonists: qHTS cell viability counter screen in human keratinocytes (AID 1919968; active = well fitted curve in the direction sought with a large enough effect in the repeat runs; an effect the other way counts as inactive or inconclusive; also: nearly all actives have a fitted effect of over 55% in size; also: potency is read from the fitted curve at half-maximal effect). Summed up: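 Parallel cytotoxicity read: KeratinoSens HaCaT cells, compound treatment 23 h, viability by CellTiter-Fluor fluorescence 1 h post-reagent.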
Assay [2] can be described thus: Nuclear factor erythroid 2-related factor 2/antioxidant responsive element (Nrf2/ARE) small molecule agonists: luciferase reporter gene qHTS assay in human keratinocytes (AID 1919969). Also: nearly all actives have a fitted effect of over 35% in size.
The target in assay [3] is Gonadotropin-releasing hormone receptor (Homo sapiens) (UniProt P30968). The assay can be described thus: Human gonadotropin-releasing hormone receptor (GnRHR) small molecule agonists, calcium flux assay in GnRHR-HEK293 cells (AID 1920063). Also: nearly all actives have a fitted effect of over 35% in size. In short, it runs like this:
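Calcium flux, agonist mode, human GnRHR stably integrated in HEK293; dye 1 h at 37 C before compound; Ex/Em=480/540 kinetic read, 3 min; 15 concentrations, triplicate.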

Assay [4] concerns the target KiSS-1 receptor (Homo sapiens) (UniProt Q969F8). The assay can be described thus: Human kisspeptin (KISS1R) small molecule agonists, calcium flux assay in KISS1R-HEK293 cells (AID 1920064; active = well fitted curve in the direction sought with a large enough effect in the repeat runs; an effect the other way counts as inactive or inconclusive). In short, it runs like this: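 Triplicate 15-concentration series were applied to dye-loaded human KISS1R HEK293 cells, and agonist-evoked calcium fluorescence was captured for 3 min.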

The nature of assay [5]: G protein-coupled receptor (GPCR) small molecule agonists, calcium flux assay: HEK293 wild type cell line counter screen (AID 1920065). In short, it runs like this:
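Non-specific calcium responders were flagged by adding DMSO-dissolved compounds to dye-loaded cells and reading 480/540 nm fluorescence each second for 3 min; ATP served as positive control.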

Assay [6] can be described thus: p53 small molecule agonists, cell-based qHTS assay with human liver microsomes (AID 1963577). In short, it runs like this:
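Fluorescence of the beta-lactamase reporter in p53RE-bla cells, detected with LiveBLAzer substrate (2 h, room temperature, dark), served as the read-out after 16 h compound exposure at 37 C with human liver microsomes and NADPH, each 0.5 mg/mL final.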

Assay [7] is described as follows: p53 small molecule agonists, cell-based qHTS assay with rat liver microsomes (AID 1963578). In short, it runs like this: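 Cells carrying a p53 response element–beta-lactamase reporter were plated and rested 5 h, then dosed with compound in DMSO plus rat liver microsomes and NADPH, each at 0.5 mg/mL final. After 16 h at 37 C, LiveBLAzer substrate was added for 2 h.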

The nature of assay [8]: p53 small molecule agonists, cell-based qHTS assay with human liver microsomes: qHTS cell viability counter screen (AID 1963579). Also: nearly all actives have a fitted effect of over 45% in size. Summed up: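 Cytotoxicity counter screen: p53RE-bla, 4,000 cells/well; 5 h settle, 37 C/5% CO2; cpd + HLM 0.5 mg/mL + NADPH 0.5 mg/mL (final); 16 h, 37 C; CellTiter-Glo, 30 min RT, luminescence.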
Assay [9] in a line: p53 small molecule agonists, cell-based qHTS assay with rat liver microsomes: qHTS cell viability counter screen (AID 1963580). Also: nearly all actives have a fitted effect of over 45% in size. Summed up: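 Luminescent ATP readout (CellTiter-Glo, 30 min at room temperature) reports viability of p53RE-bla HCT-116 cells after 16 h at 37 C with test compounds under metabolic activation by rat liver microsomes and NADPH at 0.5 mg/mL final each.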

Assay [10] is described as follows: p53 small molecule agonists, cell-based qHTS assay (AID 1963582; active = well fitted activation curve with a large enough effect in the signal ratio in the repeat runs, not every such curve was filed as active; the % refers to the signal ratio). In short, it runs like this: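 Beta-lactamase reporter cells (p53RE-bla) treated with compounds for 16 h at 37 C; FRET substrate, 2 h, room temperature; fluorescence intensity.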
In assay [11] the target is 5-hydroxytryptamine receptor 2A (Homo sapiens) (UniProt P28223). The assay can be described thus: 5-hydroxytryptamine receptor 2A (HTR2A) small molecule agonists, cell-based qHTS assay (AID 1963587). Also: nearly all actives have a fitted effect of over 30% in size. In short, it runs like this:
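HTR2A-CHO cells, plated 18 h at 37 C/5% CO2, dye-loaded 1 h at 37 C; compounds in DMSO added by pin tool (agonist mode). Intracellular calcium flux read as kinetic fluorescence on FDSS over 2 min at 1 s intervals.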

Assay [12] has as its target Muscarinic acetylcholine receptor M1 (Homo sapiens) (UniProt P11229). In words: Cholinergic receptor muscarinic 1 (CHRM1) small molecule agonists, cell-based qHTS assay (AID 1963589). Also: nearly all actives have a fitted effect of over 35% in size. Summed up: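 qHTS, 15-point titration, 3 independent runs: compounds pin-transferred onto dye-loaded CHRM1-CHO cells (human M1), calcium fluorescence followed every second to detect agonism.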

The target of assay [13] is Beta-2 adrenergic receptor (Homo sapiens) (UniProt P07550). In words: Adrenergic beta2 receptor (ADRB2) small molecule antagonists, cell-based qHTS assay (AID 1963592). Also: series mostly up to about 92 µM; nearly all actives have a fitted effect of over 50% in size. Summed up: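 Assay format: CHO-ADRB2 cells, 18-20hr seeding at 37C/5% CO2, then compound plus 1nM isoproterenol agonist mix for 0.5hr RT. Homogeneous time-resolved fluorescence cAMP detection after 1hr, expressed as 665/615 nm ratio.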
Sequence of Beta-2 adrenergic receptor (Homo sapiens) (P07550 whole entry, looked up): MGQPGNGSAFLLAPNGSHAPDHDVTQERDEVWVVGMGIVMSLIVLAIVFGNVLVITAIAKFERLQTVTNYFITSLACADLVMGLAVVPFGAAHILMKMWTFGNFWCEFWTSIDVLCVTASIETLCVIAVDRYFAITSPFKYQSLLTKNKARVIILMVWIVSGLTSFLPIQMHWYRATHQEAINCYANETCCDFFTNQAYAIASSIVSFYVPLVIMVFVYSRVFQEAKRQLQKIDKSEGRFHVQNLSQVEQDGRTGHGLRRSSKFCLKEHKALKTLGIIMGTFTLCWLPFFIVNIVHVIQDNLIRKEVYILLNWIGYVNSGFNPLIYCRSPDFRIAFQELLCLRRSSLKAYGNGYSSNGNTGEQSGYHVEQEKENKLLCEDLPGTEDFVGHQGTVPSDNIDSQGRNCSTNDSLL

Assay [14] concerns the target D(2) dopamine receptor (Homo sapiens) (UniProt P14416). In words: Dopamine D2 receptor (DRD2) small molecule agonists, cell-based qHTS assay (AID 1963594). Also: nearly all actives have a fitted effect of over 35% in size. Summed up:
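HEK293 cells stably expressing DRD2 were cultured 24 h at 37 C, then given Ro20-1724 (0.1 mM final) and compounds for 10 min at room temperature. NKH477 (200nM) was then added for 30 min. cAMP was read by HTRF.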

Assay [15] shares this target. The assay can be described thus: Dopamine D2 receptor (DRD2) small molecule antagonists, cell-based qHTS assay (AID 1963595; active = well fitted inhibition curve with a large enough effect in the signal ratio in the repeat runs, with a control signal flat; the % refers to the signal ratio). In short, it runs like this: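 HEK293 cells stably expressing DRD2, preincubated with 0.1 mM Ro20-1724 and compounds 10 min, were stimulated with 200 nM NKH477 plus 12 nM quinpirole for 30 min at room temperature; cAMP measured by HTRF (665/620 nm).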

Assay [16] addresses Muscarinic acetylcholine receptor M1 (Homo sapiens) (UniProt P11229). The assay can be described thus: Cholinergic receptor muscarinic 1 (CHRM1) small molecule antagonists, cell-based qHTS assay (AID 1963588). Also: nearly all actives have a fitted effect of over 40% in size. Also: potency is read from the fitted curve at half-maximal effect. Summed up:
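Compounds were tested at 15 concentrations in three independent runs. Dye-loaded CHRM1-CHO cells were exposed 5 min at room temperature before stimulation by acetylcholine added at 50nM. Intracellular calcium was read kinetically on FDSS for 3 min.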

Assay [17] is described as follows: p53 small molecule agonists, cell-based qHTS assay: qHTS cell viability counter screen (AID 1963581). Also: nearly all actives have a fitted effect of over 45% in size. In short, it runs like this: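 Multiplexed with the reporter read, a CellTiter-Glo step (30 min, room temperature) gauges ATP-based viability of HCT-116 p53RE-bla cells after 16 h compound incubation at 37 C.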
Assay [18] addresses 5-hydroxytryptamine receptor 2A (Homo sapiens) (UniProt P28223). In words: 5-hydroxytryptamine receptor 2A (HTR2A) small molecule antagonists, cell-based qHTS assay (AID 1963586). Also: nearly all actives have a fitted effect of over 45% in size. In short, it runs like this:
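CHO cells stably expressing human HTR2A were plated for 18 h at 37 C, then loaded with calcium dye for 1 h. Compounds were preincubated 5 min at room temperature before DOI (4 nM solution) was added. Kinetic fluorescence was read for 3 min.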

A short description of assay [19]: cAMP Responsive Elements (CRE) small molecule agonists, cell-based qHTS assay (AID 1963590). Summed up: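 Quantitative HTS for CRE agonists: HEK 293T CRE-bla cells, overnight plating, 3 h compound incubation at 37 C/5% CO2, then 2 h room-temperature LiveBLAzer B/G FRET substrate loading.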
Assay [20] can be described thus: cAMP Responsive Elements (CRE) small molecule antagonists, cell-based qHTS assay (AID 1963591; active = well fitted inhibition curve with a large enough effect in the signal ratio in the repeat runs, not every such curve was filed as active; the % refers to the signal ratio). In short, it runs like this: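 Fluorescence intensity from cleaved LiveBLAzer B/G substrate (2 h, room temperature) quantified CRE-bla activity in HEK 293T cells exposed 3 h to compound with 0.25 uM final NKH477.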

Each structure is given as a SMILES string. Values without a mark were called inactive. Records with an inconclusive call do not appear. Active and inactive are the calls of the source. Unless noted, calls follow the shape of the full dose curve.

Sequence of Muscarinic acetylcholine receptor M1 (Homo sapiens) (P11229 whole entry, looked up): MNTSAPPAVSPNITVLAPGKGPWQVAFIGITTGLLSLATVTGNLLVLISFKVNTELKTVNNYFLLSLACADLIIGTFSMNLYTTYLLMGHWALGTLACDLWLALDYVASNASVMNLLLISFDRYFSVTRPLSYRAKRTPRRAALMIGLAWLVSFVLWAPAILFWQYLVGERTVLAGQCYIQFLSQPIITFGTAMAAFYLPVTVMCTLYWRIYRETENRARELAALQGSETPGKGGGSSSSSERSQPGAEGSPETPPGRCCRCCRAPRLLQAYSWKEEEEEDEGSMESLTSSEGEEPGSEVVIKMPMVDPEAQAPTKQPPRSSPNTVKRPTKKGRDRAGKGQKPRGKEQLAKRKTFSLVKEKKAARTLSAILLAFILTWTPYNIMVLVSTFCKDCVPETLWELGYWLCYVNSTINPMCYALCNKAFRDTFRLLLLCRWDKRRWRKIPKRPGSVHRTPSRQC
Sequence of KiSS-1 receptor (Homo sapiens) (Q969F8 whole entry, looked up): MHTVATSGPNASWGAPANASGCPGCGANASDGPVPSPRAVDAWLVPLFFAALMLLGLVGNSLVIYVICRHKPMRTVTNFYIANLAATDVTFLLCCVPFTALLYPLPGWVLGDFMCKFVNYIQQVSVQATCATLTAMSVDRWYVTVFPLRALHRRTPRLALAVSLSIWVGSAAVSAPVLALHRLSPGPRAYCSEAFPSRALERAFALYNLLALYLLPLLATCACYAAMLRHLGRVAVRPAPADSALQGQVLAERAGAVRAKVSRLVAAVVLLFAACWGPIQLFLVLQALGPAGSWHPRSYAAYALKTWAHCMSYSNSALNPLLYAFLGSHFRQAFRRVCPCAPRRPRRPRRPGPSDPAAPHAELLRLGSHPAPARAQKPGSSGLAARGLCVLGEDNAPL
Sequence of D(2) dopamine receptor (Homo sapiens) (P14416 whole entry, looked up): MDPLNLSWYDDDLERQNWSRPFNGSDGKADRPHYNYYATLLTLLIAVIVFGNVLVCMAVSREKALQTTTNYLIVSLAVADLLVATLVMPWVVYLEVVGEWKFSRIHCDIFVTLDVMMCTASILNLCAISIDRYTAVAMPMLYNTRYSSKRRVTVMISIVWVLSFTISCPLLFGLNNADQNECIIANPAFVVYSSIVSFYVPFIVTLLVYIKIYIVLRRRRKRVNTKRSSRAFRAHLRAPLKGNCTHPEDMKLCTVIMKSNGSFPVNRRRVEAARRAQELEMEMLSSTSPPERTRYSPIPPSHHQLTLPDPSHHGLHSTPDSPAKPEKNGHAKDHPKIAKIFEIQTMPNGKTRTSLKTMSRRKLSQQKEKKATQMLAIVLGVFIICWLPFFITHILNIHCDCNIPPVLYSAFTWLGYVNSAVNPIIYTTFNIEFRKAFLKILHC
Sequence of 5-hydroxytryptamine receptor 2A (Homo sapiens) (P28223 whole entry, looked up): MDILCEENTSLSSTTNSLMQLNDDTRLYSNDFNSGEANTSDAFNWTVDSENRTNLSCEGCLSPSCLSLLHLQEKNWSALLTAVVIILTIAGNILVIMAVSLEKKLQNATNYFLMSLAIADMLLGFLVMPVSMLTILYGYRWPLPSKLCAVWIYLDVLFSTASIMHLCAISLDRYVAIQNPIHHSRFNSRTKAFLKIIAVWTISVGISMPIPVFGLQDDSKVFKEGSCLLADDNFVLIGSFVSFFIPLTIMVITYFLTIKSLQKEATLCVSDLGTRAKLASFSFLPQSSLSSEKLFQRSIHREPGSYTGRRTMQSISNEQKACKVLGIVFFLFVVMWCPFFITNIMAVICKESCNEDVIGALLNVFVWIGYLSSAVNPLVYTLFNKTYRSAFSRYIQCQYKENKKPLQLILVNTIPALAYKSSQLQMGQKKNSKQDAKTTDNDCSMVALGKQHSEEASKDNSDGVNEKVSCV
Sequence of Gonadotropin-releasing hormone receptor (Homo sapiens) (P30968 whole entry, looked up): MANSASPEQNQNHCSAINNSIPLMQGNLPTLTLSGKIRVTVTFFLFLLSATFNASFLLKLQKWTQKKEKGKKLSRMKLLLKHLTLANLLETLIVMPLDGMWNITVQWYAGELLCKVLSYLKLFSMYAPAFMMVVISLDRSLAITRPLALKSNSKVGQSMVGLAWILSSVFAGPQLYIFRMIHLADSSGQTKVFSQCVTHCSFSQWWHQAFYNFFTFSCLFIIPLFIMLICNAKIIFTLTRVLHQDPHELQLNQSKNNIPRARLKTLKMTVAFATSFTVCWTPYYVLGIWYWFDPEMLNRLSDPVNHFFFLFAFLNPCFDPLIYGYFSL

`CC#C[C@]1(O)CC[C@H]2[C@@H]3C[C@H](C)C4=CC(=O)CC[C@]4(C)[C@H]3CC[C@@]21C`: the Potency entry in assay [1], in assay [2], in assay [3], in [4], in assay [5] and in assay [6] was “inactive” throughout. For the same molecule, the Potency result in assay [7], in assay [8], in assay [9], in assay [10], in assay [11] and in assay [12] was “inactive” in each case. Besides, the Potency entry in [13], in assay [14] and in [15] was “inactive” in each case.
In the case of `Cc1nnc2n1-c1sc(CCc3ccc(CC(C)C)cc3)cc1C(c1ccccc1Cl)=NC2C` (stereo unspecified), in assay [1], the Potency is 7.5 µM (active). Besides, the Potency result in assay [2], in [3], in assay [4], in assay [5], in [6] and in assay [7] was “inactive” in each case. In addition, the Potency entry in [8], in assay [9], in assay [11], in [16], in [12] and in [13] was “inactive” throughout. Also, the Potency result in [14] is “inactive”.
On to `CC(=O)CCc1ccc2c(c1)OCO2`, for which the Potency result in assay [1], in [2], in assay [3], in assay [4], in [5] and in assay [6] was “inactive” in each case. For the same molecule, the Potency entry in assay [7], in [8], in assay [17], in [10], in assay [18] and in assay [11] was “inactive” throughout. The Potency entry in assay [16], in assay [12], in [19], in [20], in assay [13] and in assay [14] was “inactive” in each case. Besides, the Potency result in assay [15] is “inactive”.
Take `CCCCCCCCCC(=O)O[C@H]1CC[C@H]2[C@@H]3CCC4=CC(=O)CC[C@@H]4[C@H]3CC[C@]12C`: the Potency result in [1], in assay [2], in assay [3], in assay [4], in [5] and in assay [6] was “inactive” in each case. For the same molecule, the Potency result in assay [7], in assay [8], in [9], in [18], in [11] and in assay [16] was “inactive” each time. The Potency entry in assay [12], in assay [19], in assay [20], in [14] and in [15] was “inactive” each time.
In the case of `[As]#[In]`, the Potency entry in assay [1], in assay [2], in assay [3], in assay [4], in assay [5] and in [6] was “inactive” each time. For the same molecule, the Potency result in [7], in assay [8], in assay [9], in assay [10], in assay [11] and in assay [16] was “inactive” throughout. Besides, the Potency result in assay [12], in assay [19], in assay [20], in assay [13], in assay [14] and in assay [15] was “inactive” throughout.
Turning to `CCC(OC(C)=O)C(CC(C)NC)(c1ccccc1)c1ccccc1` (stereo unspecified), the Potency in [1] is 54.9 µM (active). Besides, the Potency result in [2], in assay [3], in assay [4], in assay [5], in assay [6] and in [7] was “inactive” in each case. For the same molecule, the Potency result in [8], in assay [9], in assay [10], in [18], in assay [16] and in assay [20] was “inactive” each time. Moreover, the Potency result in assay [13], in [14] and in assay [15] was “inactive” in each case.
As for `C[C@]12CC[C@H]3[C@@H](CCC4=CC(=O)CC[C@@H]43)[C@@H]1CC[C@@H]2OC(=O)CCc1ccccc1`, the Potency result in assay [1], in assay [2], in [3], in [4], in [5] and in assay [6] was “inactive” in each case. The Potency entry in [7], in assay [8], in [17], in assay [10], in assay [18] and in [11] was “inactive” each time. For the same molecule, the Potency result in assay [12], in [19], in assay [13], in [14] and in [15] was “inactive” throughout. Moreover, in assay [16], the Potency was 2.31 µM (active).
With `CC(C)(C)NCC(O)c1ccccc1Cl` (stereo unspecified), the Potency entry in assay [1], in assay [2], in [3], in assay [4], in assay [5] and in assay [6] was “inactive” throughout. The Potency result in assay [7], in [9], in assay [17], in [10], in assay [11] and in assay [12] was “inactive” throughout. The Potency result in [20] and in [13] was “inactive” each time.
